Assay [1] addresses Serine/threonine-protein kinase MRCK alpha (Homo sapiens) (UniProt Q5VT25). The settings on record: at 0.1 µM.
Assay [2] has the same target. The following applies: at 1 µM.
Assay [3] has as its target Serine/threonine-protein kinase MRCK beta (Homo sapiens) (UniProt Q9Y5S2). The following applies: at 0.1 µM.
Assay [4] has the same target. The settings on record: at 1 µM.
For assay [5], the target named is Ribosomal protein S6 kinase alpha-5 (Homo sapiens) (UniProt O75582). The settings on record: at 0.1 µM.
For assay [6] the target is unchanged. The following applies: at 1 µM.
The target in assay [7] is Ribosomal protein S6 kinase alpha-4 (Homo sapiens) (UniProt O75676). The following applies: at 0.1 µM.
For assay [8] the target is unchanged. The following applies: at 1 µM.
Assay [9] concerns the target Ribosomal protein S6 kinase beta-1 (Homo sapiens) (UniProt P23443). The settings on record: at 0.1 µM.
The target is the same in assay [10]. The settings on record: at 1 µM.
In assay [11] the target is T1, 3-phosphoinositide-dependent protein kinase 1 (Homo sapiens) (UniProt O15530).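 Further: values are mean inhibition of PDK1.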
T1 sequence (whole entry): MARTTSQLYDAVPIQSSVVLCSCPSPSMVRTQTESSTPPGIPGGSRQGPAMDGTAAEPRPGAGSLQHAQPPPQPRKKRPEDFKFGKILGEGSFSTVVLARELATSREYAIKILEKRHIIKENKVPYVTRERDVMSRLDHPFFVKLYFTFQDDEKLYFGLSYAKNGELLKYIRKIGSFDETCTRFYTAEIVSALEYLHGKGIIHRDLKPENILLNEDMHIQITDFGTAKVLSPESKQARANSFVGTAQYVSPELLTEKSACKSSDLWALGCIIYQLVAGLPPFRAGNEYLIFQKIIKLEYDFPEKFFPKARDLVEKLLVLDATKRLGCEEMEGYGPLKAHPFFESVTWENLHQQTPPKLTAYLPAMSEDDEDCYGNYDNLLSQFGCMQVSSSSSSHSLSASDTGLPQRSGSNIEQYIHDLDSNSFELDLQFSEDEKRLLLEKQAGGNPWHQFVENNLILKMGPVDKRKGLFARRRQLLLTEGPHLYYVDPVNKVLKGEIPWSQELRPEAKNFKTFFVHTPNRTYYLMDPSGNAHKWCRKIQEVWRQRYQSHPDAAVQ
The settings on record: at 0.1 µM.

The target in assay [12] is cAMP-dependent protein kinase catalytic subunit alpha (Homo sapiens) (UniProt P17612). The settings on record: at 0.1 µM.
Assay [13] has the same target. The settings on record: at 1 µM.
In assay [14] the target is Protein kinase C alpha type (Homo sapiens) (UniProt P17252). The following applies: at 0.1 µM.
The target is the same in assay [15]. The settings on record: at 1 µM.
In assay [16] the target is Protein kinase C beta type (Homo sapiens) (UniProt P05771). The settings on record: at 0.1 µM.
For assay [17] the target is unchanged. The settings on record: at 1 µM.
Assay [18] addresses Protein kinase C eta type (Homo sapiens) (UniProt P24723). The following applies: at 0.1 µM.
For assay [19] the target is unchanged. The settings on record: at 1 µM.
The target of assay [20] is Protein kinase C gamma type (Homo sapiens) (UniProt P05129). The settings on record: at 0.1 µM.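 Further: values are mean percent inhibition of PKC gamma.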

Serine/threonine-protein kinase MRCK alpha (Homo sapiens), sequence (Q5VT25 whole entry): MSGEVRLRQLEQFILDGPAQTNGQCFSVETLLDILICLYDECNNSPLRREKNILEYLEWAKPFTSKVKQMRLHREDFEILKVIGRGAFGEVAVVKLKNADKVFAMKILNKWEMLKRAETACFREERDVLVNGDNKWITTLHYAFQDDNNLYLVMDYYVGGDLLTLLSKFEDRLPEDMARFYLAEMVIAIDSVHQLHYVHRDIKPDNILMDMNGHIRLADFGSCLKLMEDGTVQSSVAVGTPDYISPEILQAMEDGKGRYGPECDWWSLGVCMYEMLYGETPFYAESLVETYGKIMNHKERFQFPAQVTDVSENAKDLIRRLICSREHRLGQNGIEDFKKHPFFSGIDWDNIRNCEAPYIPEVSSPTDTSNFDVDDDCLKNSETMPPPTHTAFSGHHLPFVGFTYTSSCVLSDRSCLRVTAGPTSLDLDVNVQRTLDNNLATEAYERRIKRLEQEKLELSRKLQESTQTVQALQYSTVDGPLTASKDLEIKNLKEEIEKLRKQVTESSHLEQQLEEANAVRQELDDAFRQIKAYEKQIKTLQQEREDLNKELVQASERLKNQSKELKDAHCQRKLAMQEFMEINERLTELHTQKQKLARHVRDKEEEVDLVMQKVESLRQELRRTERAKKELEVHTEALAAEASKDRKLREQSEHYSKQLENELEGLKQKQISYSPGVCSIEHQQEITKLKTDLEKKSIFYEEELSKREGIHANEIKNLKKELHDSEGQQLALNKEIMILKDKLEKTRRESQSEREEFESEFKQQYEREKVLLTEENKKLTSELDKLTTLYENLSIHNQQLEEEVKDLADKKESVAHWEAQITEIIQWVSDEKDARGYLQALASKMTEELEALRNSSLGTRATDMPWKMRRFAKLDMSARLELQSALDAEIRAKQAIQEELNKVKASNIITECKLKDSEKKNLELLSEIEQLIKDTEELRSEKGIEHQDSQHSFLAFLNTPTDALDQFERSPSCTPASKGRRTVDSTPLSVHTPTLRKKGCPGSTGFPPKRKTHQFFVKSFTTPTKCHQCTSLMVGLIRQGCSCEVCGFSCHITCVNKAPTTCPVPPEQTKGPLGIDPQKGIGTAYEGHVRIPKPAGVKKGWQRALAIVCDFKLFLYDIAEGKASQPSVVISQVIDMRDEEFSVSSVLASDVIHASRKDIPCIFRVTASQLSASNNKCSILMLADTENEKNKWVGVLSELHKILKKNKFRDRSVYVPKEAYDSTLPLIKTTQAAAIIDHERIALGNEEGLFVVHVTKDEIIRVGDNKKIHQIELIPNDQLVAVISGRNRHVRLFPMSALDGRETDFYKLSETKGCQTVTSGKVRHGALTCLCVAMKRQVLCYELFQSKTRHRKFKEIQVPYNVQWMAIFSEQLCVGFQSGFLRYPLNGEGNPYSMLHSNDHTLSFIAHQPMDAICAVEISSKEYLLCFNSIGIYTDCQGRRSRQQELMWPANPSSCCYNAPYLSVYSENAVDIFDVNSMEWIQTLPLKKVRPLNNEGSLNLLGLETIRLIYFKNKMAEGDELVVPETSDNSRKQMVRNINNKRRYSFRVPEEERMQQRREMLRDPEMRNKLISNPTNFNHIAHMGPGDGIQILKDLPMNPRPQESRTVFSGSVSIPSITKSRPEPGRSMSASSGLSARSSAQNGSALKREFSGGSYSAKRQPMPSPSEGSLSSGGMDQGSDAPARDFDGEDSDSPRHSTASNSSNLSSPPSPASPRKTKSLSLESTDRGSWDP
Serine/threonine-protein kinase MRCK beta (Homo sapiens), sequence (Q9Y5S2 whole entry): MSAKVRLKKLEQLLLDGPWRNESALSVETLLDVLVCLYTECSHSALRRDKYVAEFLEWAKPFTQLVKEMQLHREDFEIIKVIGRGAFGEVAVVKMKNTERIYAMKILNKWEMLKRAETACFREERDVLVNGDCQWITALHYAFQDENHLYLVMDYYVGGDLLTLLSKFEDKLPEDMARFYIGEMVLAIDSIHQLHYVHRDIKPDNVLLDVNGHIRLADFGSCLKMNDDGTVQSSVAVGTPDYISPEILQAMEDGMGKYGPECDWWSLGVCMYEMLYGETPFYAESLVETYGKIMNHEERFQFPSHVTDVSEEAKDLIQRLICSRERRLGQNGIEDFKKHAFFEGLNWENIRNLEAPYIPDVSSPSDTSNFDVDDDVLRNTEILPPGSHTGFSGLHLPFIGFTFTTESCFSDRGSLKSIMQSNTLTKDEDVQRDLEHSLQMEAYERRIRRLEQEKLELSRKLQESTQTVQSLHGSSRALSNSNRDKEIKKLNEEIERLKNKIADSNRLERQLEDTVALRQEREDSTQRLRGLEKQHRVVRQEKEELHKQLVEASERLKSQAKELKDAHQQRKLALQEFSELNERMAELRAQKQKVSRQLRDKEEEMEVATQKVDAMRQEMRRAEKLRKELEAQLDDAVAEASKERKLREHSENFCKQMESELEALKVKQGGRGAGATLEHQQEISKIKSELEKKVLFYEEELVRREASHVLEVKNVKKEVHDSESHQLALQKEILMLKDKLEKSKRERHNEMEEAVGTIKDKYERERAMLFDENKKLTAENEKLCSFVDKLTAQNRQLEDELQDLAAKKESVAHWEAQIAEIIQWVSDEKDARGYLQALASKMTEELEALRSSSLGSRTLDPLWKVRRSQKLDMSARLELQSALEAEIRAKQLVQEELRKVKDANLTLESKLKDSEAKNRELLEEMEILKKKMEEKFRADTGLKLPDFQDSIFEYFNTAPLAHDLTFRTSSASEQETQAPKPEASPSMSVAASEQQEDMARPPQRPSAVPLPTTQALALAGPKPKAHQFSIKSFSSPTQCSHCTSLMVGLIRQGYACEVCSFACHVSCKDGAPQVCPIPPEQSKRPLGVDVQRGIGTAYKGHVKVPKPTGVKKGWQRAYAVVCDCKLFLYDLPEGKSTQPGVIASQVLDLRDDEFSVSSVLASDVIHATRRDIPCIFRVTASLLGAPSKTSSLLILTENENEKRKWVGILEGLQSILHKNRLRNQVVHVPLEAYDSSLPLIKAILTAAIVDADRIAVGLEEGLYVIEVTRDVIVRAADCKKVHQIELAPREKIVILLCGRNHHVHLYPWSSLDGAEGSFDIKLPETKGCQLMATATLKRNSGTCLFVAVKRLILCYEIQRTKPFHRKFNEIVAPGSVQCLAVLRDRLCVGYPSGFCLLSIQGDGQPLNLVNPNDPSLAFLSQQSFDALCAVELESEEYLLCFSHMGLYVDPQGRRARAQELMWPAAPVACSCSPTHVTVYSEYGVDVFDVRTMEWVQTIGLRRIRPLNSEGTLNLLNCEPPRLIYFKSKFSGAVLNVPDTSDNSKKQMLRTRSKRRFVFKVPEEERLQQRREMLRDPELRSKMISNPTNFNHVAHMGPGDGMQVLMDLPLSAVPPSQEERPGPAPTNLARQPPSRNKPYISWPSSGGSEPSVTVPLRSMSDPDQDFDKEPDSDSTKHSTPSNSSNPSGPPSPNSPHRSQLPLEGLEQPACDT
Ribosomal protein S6 kinase alpha-5 (Homo sapiens), sequence (O75582 whole entry, looked up): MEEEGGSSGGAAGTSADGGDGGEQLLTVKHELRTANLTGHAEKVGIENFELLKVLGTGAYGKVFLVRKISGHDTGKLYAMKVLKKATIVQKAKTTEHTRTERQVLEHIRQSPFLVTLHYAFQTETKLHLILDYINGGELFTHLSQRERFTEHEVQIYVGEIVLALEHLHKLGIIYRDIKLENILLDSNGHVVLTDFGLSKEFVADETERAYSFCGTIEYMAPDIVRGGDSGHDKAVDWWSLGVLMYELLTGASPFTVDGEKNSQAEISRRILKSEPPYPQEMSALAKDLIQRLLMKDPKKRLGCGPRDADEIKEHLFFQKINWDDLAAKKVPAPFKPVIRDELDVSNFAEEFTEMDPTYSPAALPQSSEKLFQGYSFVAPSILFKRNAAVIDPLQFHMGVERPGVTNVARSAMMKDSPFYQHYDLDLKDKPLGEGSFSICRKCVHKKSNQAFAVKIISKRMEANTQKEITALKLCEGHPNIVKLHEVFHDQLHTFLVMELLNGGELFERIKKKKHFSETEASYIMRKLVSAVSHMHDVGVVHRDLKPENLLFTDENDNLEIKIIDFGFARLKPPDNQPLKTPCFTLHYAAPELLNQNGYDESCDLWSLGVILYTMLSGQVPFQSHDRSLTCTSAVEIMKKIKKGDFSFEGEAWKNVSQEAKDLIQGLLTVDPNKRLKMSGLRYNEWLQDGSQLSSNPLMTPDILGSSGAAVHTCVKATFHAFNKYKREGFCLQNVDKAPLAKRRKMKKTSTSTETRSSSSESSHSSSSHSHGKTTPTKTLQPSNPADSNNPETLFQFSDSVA

As usually defined, the inhibition is the relative decrease from the control value, in per cent. Take `COc1ccc2c(-c3ccnc(Nc4cccc(OC(F)(F)F)c4)n3)cnn2n1`: the inhibition was -0.42% in [1]; 2.27% in assay [2]; 0.42% in assay [3]; -0.61% in assay [4]; 4.58% in [5]; 4.54% in [6]. Besides, the inhibition in assay [7] came out at 2.99%; in assay [8], 7.19%; in assay [9] it was 3.11%; in assay [10] it was 3.7%; in assay [11] it was 1.72%; in assay [12] it was 1.61%. For the same molecule, the inhibition was 3.17% in assay [13]; 1.34% in [14]; 12.7% in [15]; 0.08% in assay [16]; 3.07% in assay [17]; 6.47% in assay [18]. Besides, the inhibition in assay [19] was 6.9%; in assay [20], 5.4%.
Consider `CS(=O)(=O)CCNCc1ccc(-c2ccc3ncnc(Nc4ccc(OCc5ccccc5)c(C(F)(F)F)c4)c3c2)o1`, for which the inhibition in assay [1] was -6.32%; in [2], -1.92%; in [3], -0.98%; in assay [4], -1.25%; in assay [5], 8.24%; in assay [6], 6.53%. The inhibition in assay [7] is 1.86%; in assay [8], 0.65%; in assay [9] it was 1.21%; in assay [10], 1.16%; in assay [11], -0.19%; in [12], 1.37%. For the same molecule, the inhibition was 1.5% in [13]; 0.59% in assay [14]; 0.28% in [15]; 0.21% in assay [16]; 1.23% in assay [17]; 4.55% in [18]. Also, the inhibition in assay [19] turned out to be 5.11%; in assay [20] it was 2.66%.
For the molecule `CC(C)COC(=O)c1ccc2c(c1)/C(=C/Nc1ccc(S(N)(=O)=O)cc1)C(=O)N2`, the inhibition stood at 3.02% in [1]; 6.98% in [2]; 3.62% in [3]; 12.7% in assay [4]; 3.88% in assay [5]; 11.6% in assay [6]. The inhibition was 5.45% in [7]; 20.9% in [8]; 3% in assay [9]; 18.1% in assay [10]; 19.6% in assay [11]; 6.49% in assay [12]. Also, the inhibition is 11.8% in [13]; 1.15% in assay [14]; 7.21% in assay [15]; 3.19% in [16]; 5.57% in [17]; -1.68% in [18]. In addition, the values for the inhibition in assay [19] and in [20] were 1.97% and -1.87%, respectively.
Turning to `Nc1ncc(-c2cccc(S(N)(=O)=O)c2)c2scc(-c3ccc(F)c(Cl)c3)c12`, the inhibition in [1] was -3.16%; in [2], 7.9%; in assay [3] it was 0.86%; in assay [4], 0.71%; in assay [5], 2.3%; in [6], 0.77%. In addition, the inhibition worked out at 3.08% in assay [7]; 2.86% in [8]; 1.63% in assay [9]; 0.72% in [10]; 1.01% in assay [11]; 3.02% in assay [12]. Also, the inhibition in [13] was 3.59%; in assay [14] it was -0.67%; in [15] it was 2.74%; in assay [16] it was -0.08%; in [17], 0.9%; in assay [18], 4.76%. In addition, the inhibition is 6.59% in assay [19] and -0.92% in assay [20].
For `COc1ccc(CNC(=O)c2ccc(-c3cc(-c4nnc(C)o4)ccc3C)cc2)cc1`, the inhibition was found to be 2.98% in [1]; 6.58% in assay [2]; 2.16% in assay [3]; 2.99% in [4]; 9.25% in [5]; 9.58% in [6]. The inhibition in assay [7] was 3.89%; in assay [8], 4.66%; in assay [9], 1.64%; in assay [10] it was 2.15%; in assay [11], 1.94%; in assay [12] it was 3.14%. Moreover, the inhibition in assay [13] is 3.15%; in assay [14], 0.19%; in assay [15], 0.76%; in assay [16], 6.66%; in assay [17] it was 9.43%; in assay [18] it was -0.12%. The inhibition in assay [19] came out at 4.73%; in [20], 3.1%.
Turning to `COc1ccc2[nH]c3c4[nH]c5ccc(OC)cc5c4c4c(c3c2c1)C(=O)NC4=O`, the inhibition in assay [1] is 0.84%; in [2], 11.8%; in assay [3] it was -0.86%; in assay [4], 2.96%; in assay [5], 18.7%; in [6], 48.4%. Moreover, the inhibition in assay [7] is 11.8%; in [8], 45.3%; in assay [9] it was 45.6%; in assay [10], 83.6%; in assay [11] it was 29.8%; in assay [12] it was 4.03%. For the same molecule, the inhibition came to 17.2% in assay [13]; 4.27% in [14]; 28.7% in [15]; 1.55% in assay [16]; 8.91% in [17]; 3.82% in [18]. The inhibition was 19.5% in assay [19] and 4.07% in assay [20].

The values are drawn from ChEMBL document CHEMBL1961873, “Compounds: GSK PKIS; Assays: Nanosyn kinase panel” (2012).
